FBW7 activator = FBW7 E3 ligase activators, primary screen, biochemical, AlphaScreen, human; AlphaScreen FBW7–phospho-cyclin E peptide binding, activator screen; F-box/WD repeat-containing protein 7 (Homo sapiens), Q969H0; 650,000 tested, 0.13% active; normalized activity (activation), % at 26.1 µM; in the data active = normalized activity above about 1.9%;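 note: purified mutant Fbw7 with reduced substrate affinity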
MITF inh = MITF inhibitors, primary screen, biochemical, AlphaScreen, human. AlphaScreen MITF homodimerization, bead proximity signal. inhibition, % at 2.6 µM. 650,000 tested, 0.91% active; in the data active = inhibition above about 50%;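 note: 0% = vehicle wells with protein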
TEAD-YAP block = TEAD-YAP interaction inhibition, primary screen, TEAD-YAP interaction inhibitor project, luminescence, HEK-TIYL cells. TEAD-Gal4/YAP UAS-luciferase luminescence. inhibition, % at 9.12 µM. 640,000 tested, 1.4% active; in the data active = inhibition above about 32%;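 note: 0% = median of test compound wells and 100% = reference inhibitor wells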
GPR151 ag = activators of human GPR151, primary screen, cell-based, PathHunter beta-arrestin, luminescence; G-protein coupled receptor 151 (Homo sapiens), Q8TDV0; PathHunter beta-arrestin GPR151 cells; activation, % at 11.2 µM; 650,000 tested, 1% active; AID 1508602, 2020; in the data active = activation above about 4.9%;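 note: 0% = median of compound wells and 100% = cells with positive control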
Target sequence (Q8TDV0 whole entry, looked up): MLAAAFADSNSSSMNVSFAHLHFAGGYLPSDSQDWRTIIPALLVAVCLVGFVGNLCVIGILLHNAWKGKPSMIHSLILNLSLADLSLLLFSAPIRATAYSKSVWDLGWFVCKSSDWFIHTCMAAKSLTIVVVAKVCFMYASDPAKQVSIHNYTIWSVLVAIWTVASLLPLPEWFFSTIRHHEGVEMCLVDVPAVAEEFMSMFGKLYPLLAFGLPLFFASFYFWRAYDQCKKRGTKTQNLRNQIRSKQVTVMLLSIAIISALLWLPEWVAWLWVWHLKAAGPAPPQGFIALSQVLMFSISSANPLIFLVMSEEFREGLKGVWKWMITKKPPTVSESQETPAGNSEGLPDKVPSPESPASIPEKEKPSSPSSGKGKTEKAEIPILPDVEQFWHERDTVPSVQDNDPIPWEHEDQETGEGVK
Active calls of the source: *. In the library only some 3.5% were active in any assay of this set; here they are far more common.

CS(=O)(=O)CCC(C(=O)Oc1cccc2cccnc12)N1C(=O)c2ccccc2C1=O (configuration not stated) was read as FBW7 activator 0, MITF inh 19, TEAD-YAP block -7 and GPR151 ag 0.
Screening NS(=O)(=O)c1ccc(CNC(=S)Nc2ccc(Br)cc2Cl)cc1 returned FBW7 activator 0, MITF inh 7, TEAD-YAP block -6 and GPR151 ag 4.
Screening O=C(NCCc1ccccc1)c1ccc2cncc(-c3ccccc3)c2n1 returned FBW7 activator 0, MITF inh -13, TEAD-YAP block 47* and GPR151 ag 0.
CCC(C(=O)N1CCCC1)c1ccccc1 (configuration not stated) was read as FBW7 activator 0, MITF inh -12, TEAD-YAP block 2 and GPR151 ag 0.
For Cn1c(CS(=O)(=O)c2ccccc2)c(C#N)c2ccccc21 the results were FBW7 activator 0, MITF inh -11, TEAD-YAP block 34* and GPR151 ag 1.
O=C(Cc1ccccc1)N/N=C/c1ccc(O)c2ncccc12 was read as FBW7 activator 0, MITF inh 98*, TEAD-YAP block 15 and GPR151 ag 1.
For Cn1nccc1Nc1cc(Nc2ccccc2)ncn1 the results were FBW7 activator 1, MITF inh 15, TEAD-YAP block -8 and GPR151 ag -1.
`CN1CCN(C(=O)c2ccc(-c3cc(C(=O)NCCOc4ccccc4)ccn3)cc2)CC1` gave FBW7 activator 0, MITF inh 0, TEAD-YAP block 5 and GPR151 ag 3.
For O=C(c1ccco1)N1CCN(C(=O)N2c3ccccc3Sc3ccccc32)CC1 the results were FBW7 activator 0, MITF inh 22, TEAD-YAP block 51* and GPR151 ag 0.
Screening COc1ccccc1N1CCN(C2CCCN(Cc3ccncc3)C2)CC1 (configuration not stated) returned FBW7 activator 0, MITF inh 6, TEAD-YAP block 7 and GPR151 ag 0.
Screening O=C(c1cccc(S(=O)(=O)N2CCCCC2)c1)N1CCCc2ccccc21 returned FBW7 activator 0, MITF inh 22, TEAD-YAP block -7 and GPR151 ag 0.
Screening Cc1cc(N(CC(=O)N2CCCCCC2)S(C)(=O)=O)ccc1Br returned FBW7 activator 0, MITF inh -2, TEAD-YAP block 0 and GPR151 ag -1.
COc1cccc(-c2cc(=O)c3cc(OC)ccc3o2)c1 was read as FBW7 activator 0, MITF inh 8, TEAD-YAP block 70* and GPR151 ag -10.
Screening CCN(CC)CCN(C)Cc1ccc(SC)cc1 returned FBW7 activator 0, MITF inh 37, TEAD-YAP block -1 and GPR151 ag 0.
Screening COc1ccccc1C(=O)NNC(=O)c1cccc(O)c1 returned FBW7 activator 0, MITF inh 0, TEAD-YAP block 79* and GPR151 ag -2.
CC(C)(C)c1ccc(Cn2cnc3sc4c(c3c2=O)CCCC4)cc1 was read as FBW7 activator 0, MITF inh -2, TEAD-YAP block 62* and GPR151 ag 1.
`C/C(=C\C(=O)O)C(=O)Nc1ccc(N2CCOCC2)cc1` gave FBW7 activator 0, MITF inh 53*, TEAD-YAP block 1 and GPR151 ag -1.
Screening CCOc1ccc(NC(=O)CN2C(=O)C(C)SC(C)C2=O)cc1 (configuration not stated) returned FBW7 activator 0, MITF inh 4, TEAD-YAP block 1 and GPR151 ag 3.
For CN1CCN(Cc2cc(Cl)c(O)c3ncccc23)CC1 the results were FBW7 activator -1, MITF inh 98*, TEAD-YAP block 90* and GPR151 ag 1.
Screening COc1ccccc1NC(=O)Nc1c(SC)nsc1SC returned FBW7 activator 0, MITF inh 8, TEAD-YAP block 37* and GPR151 ag -1.
Screening O=C(/C=C/c1ccco1)Nc1cccc2ccccc12 returned FBW7 activator 0, MITF inh 13, TEAD-YAP block -17 and GPR151 ag -1.
Screening CN1C(=O)/C(=C\c2cccc(Cl)c2)c2ccccc21 returned FBW7 activator 0, MITF inh -13, TEAD-YAP block -15 and GPR151 ag 0.
`COc1ccc2cc3c(N)nn(C(=O)c4ccccc4F)c3nc2c1` gave FBW7 activator 0, MITF inh 4, TEAD-YAP block 55* and GPR151 ag 0.
Screening O=C(Nc1cccc(O)c1)c1scc2c1CCCC2 returned FBW7 activator 0, MITF inh -8, TEAD-YAP block 79* and GPR151 ag -4.
COc1ccc(OC)c(NS(=O)(=O)c2ccc(-c3ccccc3)cc2)c1 was read as FBW7 activator 0, MITF inh 10, TEAD-YAP block 35* and GPR151 ag 0.
`Cc1ccc(CN2CCNC(=O)C2CC(=O)N2CCN(Cc3ncccc3C)CC2)o1` (configuration not stated) gave FBW7 activator 0, MITF inh -8, TEAD-YAP block -1 and GPR151 ag 1.
COC(=O)c1ccc(NC(=O)c2ccc(OC)c([N+](=O)[O-])c2)cc1 was read as FBW7 activator 3.7*, MITF inh 21, TEAD-YAP block -2 and GPR151 ag -3.
`CC[n+]1ccccc1/C=C/N(C(C)=O)c1ccccc1` gave FBW7 activator 1, MITF inh 10, TEAD-YAP block -9 and GPR151 ag 0.
For O=C(Nc1ccc(Oc2ccccc2)cc1)c1ccc(F)c(S(=O)(=O)NC2CCCC2)c1 the results were FBW7 activator 0, MITF inh 0, TEAD-YAP block 65* and GPR151 ag 0.
CC(C)C(=O)NC(c1ccccc1Cl)c1ccc2cccnc2c1O (configuration not stated) was read as FBW7 activator -2, MITF inh 19, TEAD-YAP block 84* and GPR151 ag 1.
For CCn1nnc2c(NCc3ccc4[nH]c(C)cc4c3)ncnc21 the results were FBW7 activator 0, MITF inh 17, TEAD-YAP block 65* and GPR151 ag 3.
COc1ccc(CCNc2nnc(Sc3nnnn3-c3ccccc3)s2)cc1OC was read as FBW7 activator 0, MITF inh 1, TEAD-YAP block 54* and GPR151 ag 1.
`Cc1ccc(N2CC(C(=O)Nc3nccs3)CC2=O)cc1Cl` (configuration not stated) gave FBW7 activator 0, MITF inh 5, TEAD-YAP block 61* and GPR151 ag 2.
For COc1ccc(CCNc2nc(-c3ccc(OC)cc3)nc3c2ncn3C(C)C)cc1 the results were FBW7 activator 0, MITF inh 0, TEAD-YAP block -1 and GPR151 ag 1.
CCc1c(C#N)c(N)nc(SCC#N)c1C#N was read as FBW7 activator 2.3*, MITF inh -6, TEAD-YAP block -37 and GPR151 ag 0.
